Data taken from PubChem BioAssay AID743195 (National Center for Advancing Translational Sciences (NCATS), 2013).
The list shows a part of the results. Results filed as inconclusive are left out. The source made the active and inactive calls. Calls come from the whole dose curve; as a rule, active = well fitted inhibition curve with a large enough effect; inconclusive = small, poorly fitted or top-dose-only effect; inactive = no such curve, though single readings can be large or run the other way.

These compounds were tested against Aldehyde dehydrogenase 1A1 (Homo sapiens) (UniProt P00352) (assay: Extended Characterization of HPGD Inhibitors: Counterscreen Against ALDH1A1). Conditions: recombinant ALDH1A1, NADH fluorescence, propionaldehyde/NAD+.
Description: The central role of HPGD is to inactivate prostaglandins such as prostaglandin E2 (PGE2) or prostaglandin D2 (PGD2). These prostaglandins are involved in a number of processes, including inflammation, differentiation, and cellular signaling, which makes HPGD an important target for pharmacological intervention. Aldehyde dehydrogenase 1 family, member A1 (ALDH1A1) catalyzes the NAD+ dependent oxidation of a variety of endogenous and exogenous aldehydes to the corresponding carboxylic acids. The enzyme is the critical step in the metabolic activation of retinoic acid, which plays an essential role as a nuclear receptor ligand. […] ALDH1A1 shares some homology with HPGD, and it served as a suitable anti-target of HPGD to determine chemical probe selectivity. The assay system is similar to the HPGD primary screening protocol. Inhibition of ALDH1A1 activity was screened by utilizing propionaldehyde as an electron donor and NAD+ as an electron acceptor/cofactor. An increase in the fluorescence intensity due to conversion of NAD+ to NADH was used to measure the enzyme activity. NIH Chemical Genomics Center [NCGC] NIH Molecular Libraries Probe Centers Network [MLPCN] MLPCN Grant: MH084681 Assay Submitter (PI): Structural Genomics Consortium
3 uL of enzyme (final concentration 50 nM) or buffer were dispensed into a 1,536-well solid-bottom black plate (Greiner Bio One, Monroe, NC) followed by pin-tool transfer (23 nL) of compound (final concentration range 324 pM to 57.2 uM) and control (Bay 11-7085 (CID-5353432), final concentration range 1.31 nM to 2.86 uM). Samples were incubated (RT, protected from light) for 15 minutes followed by a 1 uL substrate addition of NAD+ and Propionaldehyde (final concentrations of 1 mM and 80 uM, respectively). Plates were centrifuged at 1,000 rpm for 15 seconds, then read in kinetic mode on a ViewLux High-throughput CCD imager (Perkin-Elmer) equipped with standard UV fluorescence optics (340 nm excitation, 450 nm emission) for 10 minutes at 5 minute intervals. Data were normalized (Read […] - Read 10 min) against no-enzyme (positive) and enzyme-containing (neutral) wells.

Sequence of Aldehyde dehydrogenase 1A1 (Homo sapiens) (P00352 whole entry, looked up): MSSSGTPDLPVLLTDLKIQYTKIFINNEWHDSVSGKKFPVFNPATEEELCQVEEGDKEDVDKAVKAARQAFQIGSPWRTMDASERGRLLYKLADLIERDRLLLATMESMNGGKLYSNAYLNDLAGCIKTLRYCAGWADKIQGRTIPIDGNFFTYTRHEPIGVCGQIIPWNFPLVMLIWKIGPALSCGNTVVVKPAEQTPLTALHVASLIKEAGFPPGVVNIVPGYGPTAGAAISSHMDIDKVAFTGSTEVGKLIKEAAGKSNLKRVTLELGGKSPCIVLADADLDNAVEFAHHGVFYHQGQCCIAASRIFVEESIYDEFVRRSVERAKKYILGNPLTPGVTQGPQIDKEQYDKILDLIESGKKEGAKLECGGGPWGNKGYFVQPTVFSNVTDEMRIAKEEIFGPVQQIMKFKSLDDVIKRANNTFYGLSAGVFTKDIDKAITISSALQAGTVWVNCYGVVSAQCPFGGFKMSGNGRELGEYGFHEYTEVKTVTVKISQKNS

Row | Structure (SMILES) | Potency
1 | Cc1cc(C)nc(NC(=S)N2CCN(c3ccc(Cl)cc3F)CC2)c1 | 4.82 µM (active)
2 | FC(F)(F)c1cccc(N2CCN(C(=S)Nc3ccncc3)CC2)c1 | 27.1 µM (active)
3 | COc1cccc(NC(=S)N2CCN(c3ccccc3C(F)(F)F)CC2)n1 | 2.15 µM (active)
4 | Cc1ccc(N2CCN(C(=S)Nc3cc(C)ccn3)CC2)cc1 | 3.83 µM (active)
5 | COc1ccnc(NC(=S)N2CCN(c3ncc(C(F)(F)F)cc3Cl)CC2)c1 | 1.92 µM (active)
6 | Cc1cc(C)nc(NC(=S)N2CCN(c3ccc4nonc4c3)CC2)c1 | 12.1 µM (active)
7 | Cc1cc(C)nc(NC(=S)N2CCN(c3cccc(C#N)c3)CC2)c1 | 3.83 µM (active)
8 | Cc1cc(C)nc(NC(=S)N2CCN(c3ccc(Cl)cc3C(F)(F)F)CC2)c1 | 7.64 µM (active)
9 | Cc1cc(C)nc(NC(=S)N2CCN(c3cccc(C(F)(F)F)c3)CC2)c1 | 15.2 µM (active)
10 | COc1cccc(NC(=S)N2CCN(c3ccc(Cl)cc3Cl)CC2)n1 | 1.08 µM (active)
